Numbering of substitutions follows the chain as printed. Whole data set: some 24,000 sequences, median “enrichment r” near 0.99, cut for the highest 2% near 3.7. Many of the other results were omitted from the sample, so the highest values are more common in it than they were.
T1: UNK ZnF1-3 (human, UniProt Q9C0B0 31-174)
T1 sequence: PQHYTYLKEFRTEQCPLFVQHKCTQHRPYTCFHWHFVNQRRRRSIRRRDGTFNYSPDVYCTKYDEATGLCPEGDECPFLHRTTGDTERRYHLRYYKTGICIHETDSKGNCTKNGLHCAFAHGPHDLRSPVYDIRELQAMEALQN

B1: 90301638_90312025_2792_CDS_ENSG00000196730_ENST00000408954|human|control|control (ssRNA)
RNA: GGGAGUUCUACAGUCCGACGAUCGACAACAACAUGGAUUGACGUGGGAUCAUUUGCAGCAAAAUAGUCAUAACAGCAGAAAUACACAGGAUUUCCAGAGAACUCCCACACGCUGAAAUCGCCAACUCCAUUCAAAUAAGCGUUCAACAGAGGAUUGAGCAUCA
B2: chr7:97619395:97619396:-_ENSMUSG00000030614_ENSMUST00000032843|mus_mus|motif|central (ssRNA)
RNA: GGGAGUUCUACAGUCCGACGAUCCAGGGAUGCAUAGGUCUUCAAAGCUUCAUAUUUAACCUUGAAACUGUUUCGGAAAACGGAGUUUGCCAUUAUGCCAGACAAACUACUACUUGUUCCAAAGACCAAAGUUCCAUGUAUAUUCAACAGAGGAUUGAGCAUCA
B3: chr6:86474593:86474594:-_ENSMUSG00000051695_ENSMUST00000053015|mus_hu|FALSE|FALSE (ssRNA)
RNA: GGGAGUUCUACAGUCCGACGAUCACAUUUCUUAUCGACAAACAGAAAUAAAAUUCAUGAGCCAAAAAACCCAAAACAAAACUAAAAACAGGGAAAAGCUUAUAAAACUAAAUAUGGAUCCCAGCAUUAACAGCUGAACAGAGACAACAGAGGAUUGAGCAUCA
B4: chr2:27118074:27118075:-_ENSMUSG00000009621_ENSMUST00000056176|mus_hu|FALSE|FALSE (ssRNA)
RNA: GGGAGUUCUACAGUCCGACGAUCAUUCACAGAUAUAUAACGGGAGAUUUGGAUGAAAUAAUUACAAACUUUUUUCCCCUUAAAAAACAAACAAGCCAAACAAAACACAAACAAAACAAAAACCCCAAAACCAAAACACAAGACCAACAGAGGAUUGAGCAUCA
B5: chr6:86474593:86474594:-_ENSMUSG00000051695_ENSMUST00000053015|mus_hu|motif|central (ssRNA)
RNA: B3 RNA with U82G, A83G
B6: chr2:131139019:131139020:-_ENSMUSG00000048911_ENSMUST00000059372|mus_mus|FALSE|FALSE (ssRNA)
RNA: GGGAGUUCUACAGUCCGACGAUCGAUAUAGAUGUUGAGAGGCAGAUUCUGGAAUCCAAUAUUAGGCAUCCUGAAGUUAUAAUGUGGGAAAUCUGAGCUCAUGGAUGAACCGGGCGACGGGCAGCGGGCGUGCGGGCGGCGGCGCAACAGAGGAUUGAGCAUCA
B7: chr11:77336104:77336105:-_ENSG00000074201_ENST00000525064|hu_mus|hu_hu_hu_mus_False|98_108 (ssRNA)
RNA: GGGAGUUCUACAGUCCGACGAUCCUCGCACAUUGCAGUGAACAUUGCCUCCAAUGCUGACUUAUCACUGGGCACAAAUCGAAAUUCAGAAAUGGGUUCAACAUCAUCAUUGUCUUCCUCAUCUUCAUCAGAGAGAGGUUCUUUCAACAGAGGAUUGAGCAUCA
B8: 49074419_49074539_462_3pUTR_ENSMUSG00000020346_ENSMUST00000109194|mouse|control|control (ssRNA)
RNA: GGGAGUUCUACAGUCCGACGAUCCACAGGCAAUGACCAGGAUGGGGAUCUGCACUGGUGAGGGGGUCACAGGCACACGGGGCCAGGCUGGAGGGGCCACAGUGGGAACUCUCCACCUCUGCCUCCACAAAGCAUAAUGCUCCUCAACAGAGGAUUGAGCAUCA
B9: chr8:92086081:92086082:+_ENSG00000155100_ENST00000285420|hu_mus|motif|central (ssRNA)
RNA: GGGAGUUCUACAGUCCGACGAUCAAUCCGAGGUGGUUGAUUCUCAAGUACCAAGUUUGAAAUGUUAACAGCAACAGAAUCGGUCUUACUGUCCUUGAAAGUCAAUUGCUUCAAUUGCUCCAGUUCUUCCCUGUGUUUUUGCUCCAACAGAGGAUUGAGCAUCA
B10: chr3:10015032:10015033:+_ENSMUSG00000027533_ENSMUST00000029046|mus_mus|mus_mus_mus_hu_True|38_48 (ssRNA)
RNA: GGGAGUUCUACAGUCCGACGAUCGUUUUUACCAUCACAAGUGAUGAUACAAUCUGGCUUGGCCAUUGCGCCCAUUUUUCGCAAAGCCAGUCCUACUCCUAGCUCUUUCAUGUAUUCAUCAAAGCCUUUGCUGUCCACCAGGCGCAACAGAGGAUUGAGCAUCA
B11: chr2:48026839:48026840:+_ENSG00000116062_ENST00000540021|hu_hu|hu_hu_hu_mus_False|18_48 (ssRNA)
RNA: GGGAGUUCUACAGUCCGACGAUCAUAGUGAGCCACUAGCGUCCUAAAUCUGGAACAGUGGCGGUCAUCCGAAAACUGGCCGAUGAAAAACUUUCCCAGUGAAGUGUCCACAAAGCACACACCAUAUACACGAGUGUGACCAGACAACAGAGGAUUGAGCAUCA
B12: chr11:46405157:46405158:+_ENSG00000110492_ENST00000395566|hu_hu|hu_hu_hu_mus_False|1_18 (ssRNA)
RNA: GGGAGUUCUACAGUCCGACGAUCCCCUCCCCACUUUGGGCACUUGGUGUGGGCGUGAGAGGACAGGCGUGAUUGACAGAGCUGACAGGAAGACAAAAGGCACUGGUGGGUUAUAUCUCGGGCCUGGGGGAGAGGAGGCGUGGGCAACAGAGGAUUGAGCAUCA
B13: chr11:46405157:46405158:+_ENSG00000110492_ENST00000395566|hu_hu|hu_hu_hu_mus_False|58_108 (ssRNA)
RNA: GGGAGUUCUACAGUCCGACGAUCCCCUUAGGGGUGGGGGCACUUGGUGUGGGCGUGAGAGGACAGGCGUGAUUGACAAAGCUAACGGGAAGACAAAAGGCACUGGUGGGUUAUAUCUUGGGCCUGUGGGAGAGGAGGGCUCCGCAACAGAGGAUUGAGCAUCA
B14: chr11:46405157:46405158:+_ENSG00000110492_ENST00000395566|hu_hu|hu_hu_hu_mus_False|8_108 (ssRNA)
RNA: B13 RNA with A78G, A83G, G86A, G128A, A132G, G134A, A135G
B15: chr11:46405157:46405158:+_ENSG00000110492_ENST00000395566|hu_hu|hu_hu_hu_mus_False|18_108 (ssRNA)
RNA: B13 RNA with A78G, A83G, G86A, U118C, U126G
B16: chr11:46405157:46405158:+_ENSG00000110492_ENST00000395566|hu_hu|hu_hu_hu_mus_False|98_108 (ssRNA)
RNA: B13 RNA with G39C, C40U, A41G, C42G, U43G, U44G, G45A, A78G, A83G, G86A
B17: chr11:46405157:46405158:+_ENSG00000110492_ENST00000395566|hu_hu|hu_hu_hu_mus_False|18_28 (ssRNA)
RNA: B12 RNA with U111C, U113C, C138G, G139C, G141C, G142C

Each binder was assayed against T1, UNK ZnF1-3 (assay: nsRBNS (natural sequence RNA bind-n-seq); RBNS binding buffer (assumed for nsRBNS): 25 mM Tris pH 7.5, 150 mM KCl, 3 mM MgCl2, 0.01% Triton X-100, 500 ug/ml BSA, 20 U/ml SUPERase-In, 4 C; UNK is unkempt and MSI1 is Musashi-1; names of the RNAs are library labels; protein concentration not given here; high values mean tight binding).
In the case of B1, the binding signal is reported as 2.03 enrichment R.
B2 gave a binding signal of 0.591 enrichment R.
B3 gave a binding signal of 5.48 enrichment R.
B4 showed a binding signal of 3.28 enrichment R.
Binder B5 has a binding signal of 4.53 enrichment R.
For B6, the binding signal was 0.719 enrichment R.
B7 gave a binding signal of 0.914 enrichment R.
B8 showed a binding signal of 0.862 enrichment R.
Work on B9 yielded a binding signal of 1.01 enrichment R.
In the case of B10, the binding signal is reported as 0.575 enrichment R.
B11 was tested, and the binding signal was 1.2 enrichment R.
For B12, the binding signal was 3.4 enrichment R.
Binder B13 has a binding signal of 3.45 enrichment R.
With B14 the binding signal was 4.04 enrichment R.
B15 was tested, and the binding signal was 4.17 enrichment R.
B16 was tested, and the binding signal was 3.34 enrichment R.
With B17 the binding signal was 3.48 enrichment R.

Reference: publication PMC12136788
